Data: publication PMC4336329 (PLoS ONE, 2015)
In all, about 310,000 compounds went through this assay and about 14,000 (4.5%) showed an effect of 50% or more. The effect is printed as a negative number. This excerpt belongs to a sample that is enriched for strong results.

biological target: human ether-à-go-go-related gene (hERG) potassium channel (human, UniProt Q12809); assay: primary screen, population patch clamp on CHO cells stably expressing hERG; higher = less effect of the substance
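Note: peak tail current of the secondary pulse compared with the same well before compound.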

Sequence of human ether-à-go-go-related gene (hERG) potassium channel (Q12809 whole entry, looked up): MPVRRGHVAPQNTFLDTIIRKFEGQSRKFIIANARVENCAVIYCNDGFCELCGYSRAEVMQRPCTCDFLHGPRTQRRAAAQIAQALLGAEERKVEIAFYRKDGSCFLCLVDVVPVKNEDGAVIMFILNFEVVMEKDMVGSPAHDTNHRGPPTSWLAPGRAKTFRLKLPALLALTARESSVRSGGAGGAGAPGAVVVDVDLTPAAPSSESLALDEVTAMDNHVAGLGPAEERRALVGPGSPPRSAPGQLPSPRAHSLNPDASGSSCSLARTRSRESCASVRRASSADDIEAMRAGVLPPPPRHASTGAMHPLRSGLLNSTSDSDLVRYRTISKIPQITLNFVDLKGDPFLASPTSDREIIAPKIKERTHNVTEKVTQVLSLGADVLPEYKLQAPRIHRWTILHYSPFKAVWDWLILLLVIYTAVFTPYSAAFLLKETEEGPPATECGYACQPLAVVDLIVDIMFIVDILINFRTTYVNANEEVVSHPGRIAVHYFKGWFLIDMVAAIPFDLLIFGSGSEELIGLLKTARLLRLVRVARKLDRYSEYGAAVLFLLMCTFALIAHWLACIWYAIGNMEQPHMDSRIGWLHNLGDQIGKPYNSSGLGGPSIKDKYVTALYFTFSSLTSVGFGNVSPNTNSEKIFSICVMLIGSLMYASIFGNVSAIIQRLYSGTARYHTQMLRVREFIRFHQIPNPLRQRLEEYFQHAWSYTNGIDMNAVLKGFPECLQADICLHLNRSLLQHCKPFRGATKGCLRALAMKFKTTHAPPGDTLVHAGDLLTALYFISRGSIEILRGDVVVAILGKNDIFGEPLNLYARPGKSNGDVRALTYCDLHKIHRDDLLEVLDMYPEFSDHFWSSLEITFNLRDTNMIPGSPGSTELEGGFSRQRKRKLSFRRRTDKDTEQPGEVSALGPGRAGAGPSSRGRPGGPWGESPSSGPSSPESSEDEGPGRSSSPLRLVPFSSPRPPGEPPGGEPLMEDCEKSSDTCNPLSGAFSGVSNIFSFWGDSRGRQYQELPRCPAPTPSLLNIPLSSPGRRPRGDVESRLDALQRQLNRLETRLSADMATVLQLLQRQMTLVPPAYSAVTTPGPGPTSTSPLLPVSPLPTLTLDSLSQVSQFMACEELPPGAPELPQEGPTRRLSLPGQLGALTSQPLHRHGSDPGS

Structure (SMILES)	hERG current change (%, negative = inhibition) at 10uM [%]
O=C(Cn1c(=O)c2cccn2c2ccccc21)NCCCN1CCCCC1	3.5
O=C(Cc1ccc(Br)cc1)N1CCN(C(=O)c2ccccc2)CC1	-30.1
CCOCCCN(C)C1CCN(C(=O)c2oc3ccccc3c2NC(=O)Cc2ccc([N+](=O)[O-])cc2)CC1	-81.5
CC(C(=O)NC1CCCc2ccccc21)N1CCN(Cc2ccc3c(c2)OCO3)CC1 (centres unmarked)	-51.9
COc1ccc(-n2cnnc2SCC(=O)Nc2cccnc2Cl)cc1	-18.7
Cc1cc(F)ccc1S(=O)(=O)Nc1ccccc1C(=O)Nc1ccccc1-c1nc2ccccc2[nH]1	4.92
O=C(NCc1ccc2c(c1)OCO2)C1CCN(Cc2cnn(-c3ccccc3)c2-n2cccc2)CC1	-49.2
CCOc1cc(NC(=O)c2ccccc2C)c(OCC)cc1NC(=O)C1=Cc2ccccc2OC1	9.99
Cc1nc2ccn(Cc3ccccc3)c(=O)c2cc1C(=O)N1CCN(c2ccccc2)CC1	-74
O=C(c1nc2ccccn2c1CNCCCn1cccn1)N1CCCC1	-12.1
O=[N+]([O-])c1ccc(C2=CSC3=NCCN23)cc1	-32.9
Cc1ccc(CN2CCN(Cc3c(C)nn(C(C)C)c3C)CC2CCO)o1 (centres unmarked)	-7.24
CCN(CC)CCCNC(=O)CSc1c2c(nc3cc(Cl)ccc13)CCCC2	-48.4
O=c1c2cc(N3CCOCC3)ccc2[nH]c(=S)n1CCCN1CCCCCC1	-17
COc1cc2c(cc1OC)CN(c1ccc(C(F)(F)F)cn1)CC2	15.9
Cc1ccccc1N(CC(=O)NCc1ccco1)C(=O)CNS(=O)(=O)c1ccc(F)cc1	-16
Cn1c(O)c(C=NC2CCN(Cc3ccccc3)CC2)c(=O)n(C)c1=O	-20.4
COCCCNC(=O)c1oc2ccc(S(=O)(=O)N(C)C3CCCCC3)cc2c1C	-4.45
CC(=O)N1CCN(c2ccc(Nc3nc(C)nc4c3oc3ccccc34)cc2)CC1.Cl	-51.3
N#Cc1cc2c(nc1SCC(=O)Nc1sc3c(c1C#N)CCC3)CCCC2	4.92
CN1CCC(OC(=O)c2cc3cc(Cl)cc(Cl)c3oc2=O)CC1	-17.8
CC(C)c1ccccc1OCCCN1CCCC1.O=C(O)C(=O)O	-33.1

Structure (SMILES)	hERG current change (%, negative = inhibition) at 10uM [%]
COc1ccc(C(=O)Nc2ccccc2C)cc1S(=O)(=O)N1CCOCC1	2.73
Cn1c(=O)[nH]c(=O)c2c1nc(SCCN1CCOCC1)n2Cc1ccccc1	-54.4
O=C(NC(NC1CCS(=O)(=O)C1)C(Cl)(Cl)Cl)c1cccc(Cl)c1 (centres unmarked)	-7.37
OCCC1CN(Cc2cccn2-c2ccccn2)CCN1C1CCCC1 (centres unmarked)	-18.9
COc1ccccc1P(=O)(c1ccccc1)c1ccccc1NC(C)=O (centres unmarked)	14.3
COc1ccc(C2C(=O)N(C3CCCCC3)CC(=O)N2Cc2ccco2)cc1 (centres unmarked)	-53.7
CCC1=NN2C(=N)/C(=C\c3cccn3-c3ccc(C)c(C)c3)C(=O)N=C2S1	-6.32
CCn1cc([N+](=O)[O-])c(C(=O)NCc2ccc(Cl)cc2)n1	-6.18
CCN(CC)CCNCc1ccc(Br)cc1OCC(=O)NCc1ccccc1.Cl	-67.2
CN1CCN(C(CNS(=O)(=O)c2ccc(Br)cc2)c2ccc3c(c2)OCO3)CC1 (centres unmarked)	-79.8
Cl.Clc1ccc(CN2C3=NCCCN3c3ccccc32)cc1Cl	-76.3
CN1CCN(c2nc3c(c(=O)n(C)c(=O)n3C)n2Cc2ccccc2F)CC1	-4.91
Cn1c(=O)cc(OCC(=O)N2CCN(C3CCCCC3)CC2)c2ccccc21	-18.6
CC1(C)Cc2cccc(OCC(=O)N3CCN(c4ccc(F)cc4)CC3)c2O1	-69.5
Cc1ccc(NC(=O)O/N=C/c2cccc([N+](=O)[O-])c2)cc1	-15.8
COc1cc(/C=C2/SC(=O)NC2=O)ccc1OC(=O)c1ccco1	-0.00422
O=C(O)C1CCCC2CN3CCc4c([nH]c5ccccc45)C3C(O)C21 (centres unmarked)	13.7
O=C(NCCCn1ccnc1)c1cc2nc(-c3ccc(Br)cc3)cc(C(F)(F)F)n2n1	-62.8
O=C(C1CCCN(S(=O)(=O)c2ccc(Br)cc2)C1)N1CCOCC1 (centres unmarked)	-13.8
O=C(NCc1ccc2c(c1)OCO2)c1ccc(Br)s1	6.32
Cc1cccc(N2C(=O)CC(N3CCN(Cc4ccc5c(c4)OCO5)CC3)C2=O)c1 (centres unmarked)	-19.1
Cc1cc[n+](CC[n+]2ccc(C)cc2)cc1.[Br-]	16.7
